Experimental data: the supplement of paper PMC10849652
Of roughly 8,800 targets only a part is listed; those with a hit were picked by preference. About 0.5% of all pairs of compound and target were hits.

Assays:
Experiment in all cases: log2 fold change, soluble protein after heating vs DMSO (PISA); higher = thermal stabilisation; K562 lysate, 10 uM; active = over 0.2 and 3.5 SD of the protein, either way, in both replicates (recomputed)
[1] = compound: Cc1cn(-c2cc(NC(=O)c3ccc(C)c(Nc4nccc(-c5cccnc5)n4)c3)cc(C(F)(F)F)c2)cn1 [nilotinib]
Method in brief: (§1)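 K562 pellets were dounce-homogenised in PBS pH 7.4 with 1 mM MgCl2, and the crude extract at 1 mg/mL protein was treated with 10 μM compound for 30 min. Aliquots were heated for 3 min across 48°C-58°C, pooled, and brought to 0.5% NP-40 at 4°C; soluble protein was the supernatant after 21,000xg for 90 min. Soluble protein was quantified by TMTpro 16plex LC-MS/MS with channel sums equalised, and reported as log2 fold change in thermal stability against DMSO controls, with values from duplicates.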

[2] = compound: Cc1nc(Nc2n[nH]c3c2CN(C(=O)N[C@H](CN(C)C)c2ccccc2)C3(C)C)c2sccc2n1
Method in brief: as §1

[3] = compound: Cc1nc(Nc2ncc(C(=O)Nc3c(C)cccc3Cl)s2)cc(N2CCN(CCO)CC2)n1 [dasatinib]
Method in brief: as §1

[4] = compound: Cc1ncc(-c2ccnc(Nc3ccc(S(C)(=O)=O)cc3)n2)n1C(C)C
Method in brief: as §1

[5] = compound: Cn1cc(-c2ccc3c(c2)CCN3C(=O)Cc2cccc(C(F)(F)F)c2)c2c(N)ncnc21
Method in brief: as §1

[6] = compound: Cn1cc(CNCC2CCN(c3ncc(C(=O)NO)cn3)CC2)c2ccccc21 [quisinostat]
Method in brief: as §1

[7] = compound: Cn1cncc1[C@@](N)(c1ccc(Cl)cc1)c1ccc2c(c1)c(-c1cccc(Cl)c1)cc(=O)n2C [tipifarnib]
Method in brief: as §1

[8] = compound: NC(=O)Nc1cc(-c2cccc(F)c2)sc1C(=O)N[C@H]1CCCNC1
Method in brief: as §1

[9] = compound: NC(=O)c1cnc(N[C@@H]2CCCC[C@@H]2N)nc1Nc1cccc(-n2nccn2)c1
Method in brief: as §1

[10] = compound: NC1(c2ccc(-c3nc4ccn5c(=O)[nH]nc5c4cc3-c3ccccc3)cc2)CCC1
Method in brief: as §1

[11] = compound: NCC(=O)Nc1ccc(-n2nc(C(F)(F)F)cc2-c2ccc3c(ccc4ccccc43)c2)cc1
Method in brief: as §1

[12] = compound: O=C(CCCCCCC(=O)Nc1ccccc1)NO [vorinostat]
Method in brief: as §1

[13] = compound: O=C(O)c1ccc2c(c1)nc(Nc1cccc(Cl)c1)c1ccncc12 [silmitasertib]
Method in brief: as §1

[14] = compound: O=C1NC(=O)C(c2cnc3ccccn23)=C1c1cn2c3c(cc(F)cc13)CN(C(=O)N1CCCCC1)CC2
Method in brief: as §1

[15] = compound: c1cn2cc(-c3ccc4cn[nH]c4c3)nc(Nc3ccc(N4CCOCC4)cc3)c2n1 [entospletinib]
Method in brief: as §1

Measured: log2 fold change

MTOR (UniProt P42345)
active: [12] -0.305
inactive: [1] 0.007 | [2] -0.022 | [3] -0.064 | [4] 0.001 | [5] 0.039 | [6] -0.067 | [7] 0.015 | [8] 0.04 | [9] 0.017 | [10] -0.033 | [11] -0.035 | [13] 0.146 | [14] -0.013 | [15] -0.024

ORC1 (UniProt Q13415)
inactive: [15] -0.047

NEXN (UniProt Q0ZGT2)
Sequence of UniProt Q0ZGT2 (Q0ZGT2 whole entry, looked up): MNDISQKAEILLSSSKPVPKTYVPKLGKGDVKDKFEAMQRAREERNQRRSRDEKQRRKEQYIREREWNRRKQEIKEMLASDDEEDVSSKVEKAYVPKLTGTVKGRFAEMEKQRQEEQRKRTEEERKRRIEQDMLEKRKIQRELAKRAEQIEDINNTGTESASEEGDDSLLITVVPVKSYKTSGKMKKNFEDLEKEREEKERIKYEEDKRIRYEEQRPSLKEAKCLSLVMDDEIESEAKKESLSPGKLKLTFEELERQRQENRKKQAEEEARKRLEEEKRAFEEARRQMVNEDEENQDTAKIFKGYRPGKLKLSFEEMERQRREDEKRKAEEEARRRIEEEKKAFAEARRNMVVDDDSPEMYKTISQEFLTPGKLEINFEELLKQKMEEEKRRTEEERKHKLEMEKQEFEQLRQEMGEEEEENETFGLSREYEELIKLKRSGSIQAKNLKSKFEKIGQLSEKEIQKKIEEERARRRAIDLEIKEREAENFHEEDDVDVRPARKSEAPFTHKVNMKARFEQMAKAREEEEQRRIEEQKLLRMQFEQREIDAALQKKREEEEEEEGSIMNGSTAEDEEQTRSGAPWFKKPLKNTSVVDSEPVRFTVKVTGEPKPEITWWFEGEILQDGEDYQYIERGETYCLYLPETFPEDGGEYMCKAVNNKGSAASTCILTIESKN
inactive: [1] -0.022 | [2] -0.011 | [3] 0.043 | [4] -0.051 | [5] 0.027 | [7] -0.043 | [9] -0.149 | [10] -0.002 | [11] 0.144 | [12] -0.335 | [13] -0.038 | [15] 0.042

NOCT (UniProt Q9UK39)
active: [12] -0.886
inactive: [1] -0.045 | [2] 0.011 | [3] 0.013 | [4] -0.084 | [5] 0.017 | [6] 0 | [7] 0.061 | [8] 0.043 | [9] 0.004 | [10] -0.014 | [13] 0.004 | [14] -0.036 | [15] -0.301

NAA16 (UniProt Q6N069)
inactive: [1] 0.068 | [2] -0.139 | [3] -0.042 | [4] 0.039 | [5] 0.071 | [7] -0.015 | [9] 0.08 | [11] 0.43 | [15] -0.018

NFATC4 isoform 2 (UniProt Q14934)
inactive: [1] -0.046 | [2] -0.018 | [3] 0.055 | [4] 0.04 | [5] -0.041 | [6] -0.07 | [7] -0.066 | [8] 0.01 | [9] -0.017 | [11] 0.207 | [14] 0.076 | [15] 0.019

NUB1 isoform 2 (UniProt Q9Y5A7)
Sequence of UniProt Q9Y5A7 (Q9Y5A7 whole entry, looked up): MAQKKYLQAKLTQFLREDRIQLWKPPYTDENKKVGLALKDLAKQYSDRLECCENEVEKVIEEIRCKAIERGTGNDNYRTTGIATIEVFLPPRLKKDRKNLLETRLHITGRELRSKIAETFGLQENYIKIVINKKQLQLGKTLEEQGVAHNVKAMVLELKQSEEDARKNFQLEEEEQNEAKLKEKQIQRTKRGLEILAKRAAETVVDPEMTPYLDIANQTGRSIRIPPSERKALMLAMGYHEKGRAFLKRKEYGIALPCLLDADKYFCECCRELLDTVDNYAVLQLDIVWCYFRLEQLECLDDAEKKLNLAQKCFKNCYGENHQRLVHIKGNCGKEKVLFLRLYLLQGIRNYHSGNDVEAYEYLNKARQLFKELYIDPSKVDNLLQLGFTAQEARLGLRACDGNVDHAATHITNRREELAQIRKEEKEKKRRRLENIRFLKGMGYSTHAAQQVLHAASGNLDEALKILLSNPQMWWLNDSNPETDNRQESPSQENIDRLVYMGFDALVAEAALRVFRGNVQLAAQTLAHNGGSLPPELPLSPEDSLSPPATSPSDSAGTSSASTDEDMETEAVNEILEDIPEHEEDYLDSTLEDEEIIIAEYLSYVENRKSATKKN
inactive: [6] 0.205 | [8] -0.019 | [14] -0.068

NAA38 isoform 2 (UniProt Q9BRA0)
inactive: [1] -0.024 | [2] 0.059 | [3] -0.014 | [4] -0.007 | [5] 0.001 | [6] 0.03 | [7] -0.03 | [8] 0.027 | [9] 0.016 | [10] -0.019 | [11] -0.015 | [12] -0.088 | [13] 0.009 | [14] 0.04 | [15] -0.035

P2RY1 (UniProt P47900)
inactive: [3] 0.012 | [5] -0.027 | [9] -0.182 | [10] 0.004 | [12] 0.04 | [13] 0.13 | [15] -0.064

MUC5AC (UniProt P98088)
active: [7] -0.593
inactive: [1] 0.02 | [2] 0.048 | [4] 0.128

MYO10 (UniProt Q9HD67)
inactive: [1] -0.019 | [2] -0.021 | [4] 0.126 | [6] 0.074 | [7] -0.063 | [8] -0.051 | [10] -0.161 | [11] 0.401 | [12] -0.038 | [13] 0 | [14] 0.159

NDUFAF5 (UniProt Q5TEU4)
inactive: [3] 0.02 | [5] -0.061 | [6] -0.078 | [8] 0.114 | [9] -0.034 | [10] -0.042 | [11] -0.023 | [12] 0.065 | [13] 0.002 | [14] -0.006 | [15] -0.046

OSBPL1A (UniProt Q9BXW6)
inactive: [1] -0.07 | [2] -0.02 | [3] -0.044 | [4] -0.051 | [5] -0.027 | [6] -0.147 | [7] 0.015 | [8] 0 | [9] -0.024 | [12] 0.128 | [13] -0.19 | [14] -0.14
active: [10] -0.388

NR2C2 isoform 2 (UniProt P49116)
Sequence of UniProt P49116 (P49116 whole entry, looked up): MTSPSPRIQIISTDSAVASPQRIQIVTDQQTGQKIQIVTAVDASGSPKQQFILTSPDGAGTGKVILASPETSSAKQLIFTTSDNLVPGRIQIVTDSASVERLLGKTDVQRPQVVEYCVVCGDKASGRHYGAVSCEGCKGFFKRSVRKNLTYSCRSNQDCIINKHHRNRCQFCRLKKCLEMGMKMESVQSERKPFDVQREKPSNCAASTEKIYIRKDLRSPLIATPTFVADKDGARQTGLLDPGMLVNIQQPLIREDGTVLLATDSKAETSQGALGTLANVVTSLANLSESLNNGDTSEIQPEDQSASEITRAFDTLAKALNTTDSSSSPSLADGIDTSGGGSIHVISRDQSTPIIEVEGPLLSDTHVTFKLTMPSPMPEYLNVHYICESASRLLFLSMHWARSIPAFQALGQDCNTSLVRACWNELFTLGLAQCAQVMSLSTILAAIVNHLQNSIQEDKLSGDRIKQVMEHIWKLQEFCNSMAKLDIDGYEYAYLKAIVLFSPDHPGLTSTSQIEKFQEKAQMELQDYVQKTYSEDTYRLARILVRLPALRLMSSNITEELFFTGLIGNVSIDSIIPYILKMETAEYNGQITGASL
inactive: [3] -0.033 | [5] 0.064 | [6] -0.054 | [8] 0.04 | [9] -0.025 | [10] -0.048 | [11] -0.024 | [12] -0.233 | [13] 0.041 | [14] 0.008 | [15] 0.028

PAPOLG (UniProt Q9BWT3)
Sequence of UniProt Q9BWT3 (Q9BWT3 whole entry, looked up): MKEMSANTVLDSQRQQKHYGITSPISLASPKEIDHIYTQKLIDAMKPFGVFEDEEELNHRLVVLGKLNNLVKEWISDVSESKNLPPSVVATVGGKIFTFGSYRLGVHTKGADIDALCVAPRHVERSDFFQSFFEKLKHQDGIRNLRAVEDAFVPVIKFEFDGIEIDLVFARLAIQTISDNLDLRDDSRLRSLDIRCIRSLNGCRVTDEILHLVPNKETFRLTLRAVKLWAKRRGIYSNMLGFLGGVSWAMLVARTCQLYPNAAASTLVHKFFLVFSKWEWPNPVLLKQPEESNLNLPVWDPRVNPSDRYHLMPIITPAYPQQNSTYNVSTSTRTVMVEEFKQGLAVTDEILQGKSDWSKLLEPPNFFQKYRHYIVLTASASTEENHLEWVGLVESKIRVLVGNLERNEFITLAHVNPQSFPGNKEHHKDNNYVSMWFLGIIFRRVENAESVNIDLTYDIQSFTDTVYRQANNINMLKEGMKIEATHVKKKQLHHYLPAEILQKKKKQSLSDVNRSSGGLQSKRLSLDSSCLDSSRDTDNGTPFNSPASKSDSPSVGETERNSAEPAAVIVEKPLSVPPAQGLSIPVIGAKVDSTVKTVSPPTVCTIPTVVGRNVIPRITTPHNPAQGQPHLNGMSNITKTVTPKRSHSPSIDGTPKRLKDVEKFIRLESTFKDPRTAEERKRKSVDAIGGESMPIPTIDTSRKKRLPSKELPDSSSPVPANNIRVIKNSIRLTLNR
active: [12] -0.369
inactive: [1] 0.025 | [2] -0.025 | [3] -0.023 | [4] 0.031 | [5] 0.079 | [6] -0.056 | [7] 0.079 | [8] -0.054 | [10] 0.445 | [11] -0.037 | [13] 0.209 | [14] 0.066 | [15] -0.013

PANK2 (UniProt Q9BZ23)
inactive: [1] -0.068 | [2] -0.111 | [3] 0.135 | [4] 0.001 | [5] -0.032 | [6] 0.045 | [7] 0.126 | [8] -0.053 | [9] -0.005 | [11] 0 | [14] -0.012 | [15] -0.023

MTHFD1 (UniProt V9GZ32)
inactive: [1] -0.43 | [2] -0.802 | [4] -0.041 | [7] 0.188 | [9] -0.185

MYLK (UniProt Q15746)
inactive: [1] 0.138 | [2] -0.197 | [4] -0.108 | [6] 0.048 | [7] -0.035 | [8] -0.175 | [9] 0.079 | [11] -0.312 | [14] -0.294 | [15] -0.096

MYH6 (UniProt P13533)
Sequence of UniProt P13533 (P13533 whole entry, looked up): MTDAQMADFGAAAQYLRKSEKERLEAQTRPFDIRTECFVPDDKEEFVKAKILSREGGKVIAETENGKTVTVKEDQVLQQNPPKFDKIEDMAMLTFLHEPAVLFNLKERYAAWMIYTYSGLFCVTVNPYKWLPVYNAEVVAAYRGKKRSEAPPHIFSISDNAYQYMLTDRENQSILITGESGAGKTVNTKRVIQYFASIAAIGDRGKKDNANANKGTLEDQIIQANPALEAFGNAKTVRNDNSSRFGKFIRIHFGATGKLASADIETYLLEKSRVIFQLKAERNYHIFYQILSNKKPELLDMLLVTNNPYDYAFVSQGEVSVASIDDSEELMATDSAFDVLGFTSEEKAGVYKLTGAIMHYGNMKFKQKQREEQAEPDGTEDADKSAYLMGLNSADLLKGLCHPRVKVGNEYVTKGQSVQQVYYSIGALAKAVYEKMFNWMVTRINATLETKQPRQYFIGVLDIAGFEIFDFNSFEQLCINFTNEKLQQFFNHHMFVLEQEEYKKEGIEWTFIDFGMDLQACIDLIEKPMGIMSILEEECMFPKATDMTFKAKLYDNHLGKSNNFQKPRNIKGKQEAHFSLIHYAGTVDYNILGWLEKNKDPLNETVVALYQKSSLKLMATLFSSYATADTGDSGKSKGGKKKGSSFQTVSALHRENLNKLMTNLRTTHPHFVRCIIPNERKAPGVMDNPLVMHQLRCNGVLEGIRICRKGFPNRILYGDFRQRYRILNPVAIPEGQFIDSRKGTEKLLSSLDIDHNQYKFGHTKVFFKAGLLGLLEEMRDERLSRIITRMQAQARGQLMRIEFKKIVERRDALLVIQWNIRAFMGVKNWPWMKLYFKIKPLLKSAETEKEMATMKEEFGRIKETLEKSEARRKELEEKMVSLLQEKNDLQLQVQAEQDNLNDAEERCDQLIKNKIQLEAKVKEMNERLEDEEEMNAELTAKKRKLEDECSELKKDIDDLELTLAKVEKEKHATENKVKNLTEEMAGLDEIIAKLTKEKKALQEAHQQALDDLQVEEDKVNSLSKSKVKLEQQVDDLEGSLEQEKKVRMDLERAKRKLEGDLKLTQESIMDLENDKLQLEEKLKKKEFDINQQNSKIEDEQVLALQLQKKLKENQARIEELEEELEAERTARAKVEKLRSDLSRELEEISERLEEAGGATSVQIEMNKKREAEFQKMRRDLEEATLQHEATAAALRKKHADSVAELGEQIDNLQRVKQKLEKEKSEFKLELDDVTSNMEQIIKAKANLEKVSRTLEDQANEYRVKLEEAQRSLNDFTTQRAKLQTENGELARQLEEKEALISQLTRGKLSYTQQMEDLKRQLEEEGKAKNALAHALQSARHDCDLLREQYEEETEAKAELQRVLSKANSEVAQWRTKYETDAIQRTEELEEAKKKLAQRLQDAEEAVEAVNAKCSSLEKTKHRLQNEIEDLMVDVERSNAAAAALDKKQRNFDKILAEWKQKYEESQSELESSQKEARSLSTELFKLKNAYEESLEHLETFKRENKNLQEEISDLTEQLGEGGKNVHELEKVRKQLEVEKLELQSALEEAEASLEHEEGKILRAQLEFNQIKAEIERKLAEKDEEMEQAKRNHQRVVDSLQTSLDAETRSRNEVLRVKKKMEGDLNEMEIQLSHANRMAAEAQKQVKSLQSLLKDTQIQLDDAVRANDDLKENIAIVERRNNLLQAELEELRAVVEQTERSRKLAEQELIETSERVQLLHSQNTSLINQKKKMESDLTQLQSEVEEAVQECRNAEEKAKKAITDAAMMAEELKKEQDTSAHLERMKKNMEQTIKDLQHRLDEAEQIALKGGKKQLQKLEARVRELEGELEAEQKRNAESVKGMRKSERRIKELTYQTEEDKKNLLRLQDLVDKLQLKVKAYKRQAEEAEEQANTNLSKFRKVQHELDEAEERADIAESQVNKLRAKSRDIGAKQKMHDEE
inactive: [6] -0.007 | [8] 0.082 | [9] 0.092 | [10] -0.114 | [12] 0.209 | [13] -0.053 | [14] 0.188 | [15] 0.102

NUMB isoform 2 (UniProt P49757)
inactive: [1] -0.293 | [2] -0.07 | [3] 0.227 | [4] 0.225 | [5] -0.127 | [7] -0.068

NR2F2 (UniProt P24468)
inactive: [1] -0.063 | [2] 0.107 | [3] -0.027 | [4] -0.125 | [5] -0.006 | [6] -0.024 | [7] 0.034 | [8] 0.125 | [9] 0.024 | [10] 0.029 | [13] 0.176 | [14] 0.017
active: [12] -0.389

NFAT5 isoform 4 (UniProt O94916)
inactive: [6] 0.014 | [8] 0.012 | [14] -0.062

NTMT1 (UniProt S4R338)
inactive: [9] -0.027

NUDT6 (UniProt P53370)
Sequence of UniProt P53370 (P53370 whole entry, looked up): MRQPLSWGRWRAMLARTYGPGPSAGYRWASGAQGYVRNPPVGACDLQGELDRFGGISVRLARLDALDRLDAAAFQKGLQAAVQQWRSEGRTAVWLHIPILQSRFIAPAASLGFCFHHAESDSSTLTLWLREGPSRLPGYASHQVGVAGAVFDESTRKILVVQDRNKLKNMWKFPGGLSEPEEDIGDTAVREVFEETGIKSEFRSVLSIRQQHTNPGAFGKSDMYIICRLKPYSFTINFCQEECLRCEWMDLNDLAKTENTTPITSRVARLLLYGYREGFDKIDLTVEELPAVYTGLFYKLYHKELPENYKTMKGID
inactive: [3] -0.013 | [5] 0.032 | [6] 0.021 | [8] -0.03 | [10] -0.058 | [11] 0.128 | [12] 0.038 | [13] -0.096 | [14] 0.02 | [15] -0.225

NSA2 (UniProt O95478)
inactive: [1] 0.102 | [2] -0.04 | [3] -0.323 | [4] -0.08 | [5] -0.113 | [7] -0.004 | [9] 0.076 | [10] -0.15 | [11] 0.035 | [12] -0.073 | [13] -0.042 | [15] 0.208

ORC3 (UniProt Q9UBD5)
inactive: [1] 0.038 | [2] -0.062 | [4] 0.059 | [7] -0.084 | [9] -0.053

NUDT5 (UniProt C9JYY9)
inactive: [1] -0.049 | [2] 0.02 | [4] 0.228 | [7] -0.068 | [10] -0.119 | [12] -0.041 | [13] 0.129 | [15] 0.01

PAGE4 (UniProt O60829)
Sequence of UniProt O60829 (O60829 whole entry, looked up): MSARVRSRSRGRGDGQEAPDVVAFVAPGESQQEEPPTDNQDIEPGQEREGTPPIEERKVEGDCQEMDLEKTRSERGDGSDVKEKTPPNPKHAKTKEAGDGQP
inactive: [3] -0.086 | [5] -0.035 | [6] -0.097 | [8] 0.036 | [9] 0.04 | [10] 0.004 | [13] 0.06 | [14] -0.074 | [15] -0.054
active: [12] -0.425

NPLOC4 (UniProt I3L3I1)
inactive: [3] 0.057 | [5] -0.116 | [8] 0.196 | [14] 0.253 | [15] -0.146
active: [6] -0.986

MT-ATP8 (UniProt P03928)
Sequence of UniProt P03928 (P03928 whole entry, looked up): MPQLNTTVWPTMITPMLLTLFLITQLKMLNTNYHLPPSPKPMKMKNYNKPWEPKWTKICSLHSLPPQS
inactive: [1] 0.055 | [2] 0.177 | [4] 0.214 | [6] 0.043 | [7] 0.085 | [8] 0.056 | [9] -0.067 | [10] -0.084 | [11] 0.056 | [12] 0.155 | [13] -0.026 | [14] 0.08 | [15] -0.009

PARD3B (UniProt Q8TEW8)
inactive: [3] 0.051 | [5] -0.095 | [10] 0.174 | [13] -0.209
active: [12] -0.585

MYOM1 (UniProt P52179)
inactive: [1] -0.127 | [2] -0.078 | [3] 0.058 | [4] 0.039 | [5] 0.023 | [6] 0.115 | [7] 0.01 | [8] 0.083 | [9] -0.016 | [10] -0.035 | [11] 0.062 | [12] 0.055 | [13] 0.014 | [14] 0.292 | [15] 0.028

NRIP1 (UniProt P48552)
inactive: [1] 0.035 | [2] -0.127 | [3] 0.135 | [4] 0.035 | [5] 0 | [6] -0.437 | [7] -0.03 | [8] 0.083 | [9] 0.022 | [10] -0.048 | [12] 0.274 | [13] 0 | [14] 0.06
